PubChem BioAssay
The source made the active and inactive calls.

Tests used:
[1] = compounds binding Alexa647 anti-His antibody – biochemical, small-molecule microarray, 635 nm fluorescence, artefact control for SMM control protein annotation, primary screen (AID 1128); details: higher = more signal;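 further: score merges feature fluorescence with signal-to-noise for each printed compound spot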
[2] = system: Human papillomavirus type 1a E7 protein (residues 1-88); assay: HPV1a E7 small-molecule binders, primary screen, biochemical, small-molecule microarray, residues 1-88, 635 nm (AID 1129); details: small-molecule microarray binding, fluorescence 635 nm; higher = more signal
[3] = target: Focal adhesion kinase 1 (Homo sapiens) (UniProt Q05397); assay: PTK2 protein binding on printed compound slides – biochemical, small-molecule microarray, 635/667 nm fluorescence, BSA, DTT, primary screen (AID 1130); details: 635 nm fluorescence, higher = more signal;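 further: composite of spot emission at 667 nm and signal to noise over triplicate slides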
[4] = system: Fibrinogen (Alexa647-labelled); assay: Alexa647-fibrinogen binding to printed small molecules – biochemical, small-molecule microarray, 635/667 nm fluorescence, artefact control for SMM control-protein annotation, profiling panel (AID 1131); details: fibrinogen-A647 binding fluorescence, higher = more signal;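 further: z-score merges 667 nm fluorescence with per-spot signal-to-noise over triplicate slides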
[5] = target: Follistatin (Homo sapiens) (UniProt P19883); assay: FST protein binding to printed compounds – biochemical, small-molecule microarray, 635/667 nm fluorescence, primary screen (AID 1132); details: 635 nm fluorescence, higher = more signal
[6] = target: Fibroblast growth factor 2 (Homo sapiens) (UniProt P09038); assay: basic fibroblast growth factor binding to printed compounds – biochemical, small-molecule microarray, 635/667 nm fluorescence, primary screen (AID 1133); details: FGF2, fluorescence 635/667, higher = more signal
[7] = JC-1 mitochondrial potential readout, lung cancer cells – cell-based, A549, JC-1 fluorescence, basal, 24 h, 100 nL, profiling panel (AID 1138); details: higher = more signal;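 further: A549 lung adenocarcinoma cells under basal conditions with no added stimulus; test concentration not given here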
Lefty1 = Lefty1 protein binding to printed compounds – biochemical, small-molecule microarray, 635/667 nm fluorescence, primary screen (AID 1139); details: fluorescence 635/667, higher = more signal
[8] = system: wheat germ agglutinin (Triticum aestivum), Alexa647-labelled; assay: Alexa647-WGA lectin binding to printed small molecules – biochemical, small-molecule microarray, 635/667 nm fluorescence, artefact control for SMM control-protein annotation, profiling panel (AID 1140); details: WGA-A647 binding, 635 nm fluorescence, higher = more signal;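 further: score merges 667 nm feature emission with signal to noise over triplicate slides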
[9] = target: Luciferin 4-monooxygenase (Photinus pyralis) (UniProt P08659); assay: inhibition of purified Photinus pyralis luciferase – biochemical, luminescence, purified enzyme, 2006 set, primary screen (AID 1141); details: purified firefly luciferase, SteadyGlo luminescence, 30 min; higher = more signal, called active from +8 up or from −8 down;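 further: cell-free assay with purified firefly luciferase at 100 ng per well in PBS; test concentration not given here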
Chain of Luciferin 4-monooxygenase (Photinus pyralis) (P08659 whole entry, looked up): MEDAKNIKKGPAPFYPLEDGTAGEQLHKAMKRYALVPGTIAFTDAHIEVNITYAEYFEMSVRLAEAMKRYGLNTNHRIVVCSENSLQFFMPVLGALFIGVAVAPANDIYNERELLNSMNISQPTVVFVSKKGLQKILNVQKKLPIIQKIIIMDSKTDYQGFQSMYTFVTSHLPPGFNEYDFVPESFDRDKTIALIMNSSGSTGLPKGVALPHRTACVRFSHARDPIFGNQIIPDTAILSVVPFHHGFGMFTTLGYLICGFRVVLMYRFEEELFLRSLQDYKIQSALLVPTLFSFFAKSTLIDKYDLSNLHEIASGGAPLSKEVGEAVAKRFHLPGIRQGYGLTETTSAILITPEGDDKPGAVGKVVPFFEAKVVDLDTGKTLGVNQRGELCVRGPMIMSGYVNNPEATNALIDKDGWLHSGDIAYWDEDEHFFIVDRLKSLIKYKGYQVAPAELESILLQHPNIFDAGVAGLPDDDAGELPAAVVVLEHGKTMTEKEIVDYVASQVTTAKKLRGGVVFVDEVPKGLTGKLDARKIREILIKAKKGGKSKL

Chain of Fibroblast growth factor 2 (Homo sapiens) (P09038 whole entry, looked up): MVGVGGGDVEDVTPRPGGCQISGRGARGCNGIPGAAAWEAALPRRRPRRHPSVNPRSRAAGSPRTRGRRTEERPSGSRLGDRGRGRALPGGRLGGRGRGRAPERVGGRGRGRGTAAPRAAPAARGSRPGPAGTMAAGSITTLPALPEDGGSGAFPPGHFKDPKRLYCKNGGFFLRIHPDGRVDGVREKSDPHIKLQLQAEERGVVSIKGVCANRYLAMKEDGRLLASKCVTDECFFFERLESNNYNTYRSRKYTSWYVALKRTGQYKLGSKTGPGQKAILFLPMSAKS
Chain of Follistatin (Homo sapiens) (P19883 whole entry, looked up): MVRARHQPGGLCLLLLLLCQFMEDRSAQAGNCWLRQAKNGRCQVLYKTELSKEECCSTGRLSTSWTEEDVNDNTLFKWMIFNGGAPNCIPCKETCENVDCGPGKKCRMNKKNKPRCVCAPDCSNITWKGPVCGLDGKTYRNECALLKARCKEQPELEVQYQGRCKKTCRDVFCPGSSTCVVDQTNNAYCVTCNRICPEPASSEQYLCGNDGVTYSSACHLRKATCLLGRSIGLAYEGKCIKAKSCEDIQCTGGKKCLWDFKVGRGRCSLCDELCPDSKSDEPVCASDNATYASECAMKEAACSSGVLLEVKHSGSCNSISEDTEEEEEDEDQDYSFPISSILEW
Chain of Focal adhesion kinase 1 (Homo sapiens) (Q05397 whole entry, looked up): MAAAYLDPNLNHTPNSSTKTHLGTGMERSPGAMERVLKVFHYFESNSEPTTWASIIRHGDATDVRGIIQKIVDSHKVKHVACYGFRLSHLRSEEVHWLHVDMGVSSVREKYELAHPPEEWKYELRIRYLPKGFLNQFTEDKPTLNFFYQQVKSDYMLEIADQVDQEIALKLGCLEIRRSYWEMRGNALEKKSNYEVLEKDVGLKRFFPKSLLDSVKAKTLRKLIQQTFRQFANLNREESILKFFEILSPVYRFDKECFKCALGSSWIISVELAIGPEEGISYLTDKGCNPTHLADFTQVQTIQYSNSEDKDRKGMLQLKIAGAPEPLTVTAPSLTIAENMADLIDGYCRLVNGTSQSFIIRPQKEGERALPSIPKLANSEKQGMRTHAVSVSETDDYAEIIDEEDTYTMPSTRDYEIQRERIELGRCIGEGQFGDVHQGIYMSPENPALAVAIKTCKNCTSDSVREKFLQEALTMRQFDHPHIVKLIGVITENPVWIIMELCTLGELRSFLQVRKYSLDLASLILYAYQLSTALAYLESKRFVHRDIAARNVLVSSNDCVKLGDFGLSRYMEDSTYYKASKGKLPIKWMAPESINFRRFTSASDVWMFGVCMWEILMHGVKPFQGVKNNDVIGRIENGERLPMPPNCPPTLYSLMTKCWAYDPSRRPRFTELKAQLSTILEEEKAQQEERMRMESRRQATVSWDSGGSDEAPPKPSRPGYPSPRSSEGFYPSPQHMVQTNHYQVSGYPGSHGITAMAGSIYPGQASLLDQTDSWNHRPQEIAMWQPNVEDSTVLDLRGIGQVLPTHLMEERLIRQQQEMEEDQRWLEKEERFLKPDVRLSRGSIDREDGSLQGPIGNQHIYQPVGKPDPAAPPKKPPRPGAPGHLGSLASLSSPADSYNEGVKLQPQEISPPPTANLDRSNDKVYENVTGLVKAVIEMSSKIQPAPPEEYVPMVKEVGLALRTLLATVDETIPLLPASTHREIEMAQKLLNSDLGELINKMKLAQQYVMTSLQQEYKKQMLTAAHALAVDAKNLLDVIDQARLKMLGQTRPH

SMILES	composite z-score [1]	composite z-score [2]	composite z-score [3]	composite z-score [4]	composite z-score [5]	composite z-score [6]	z-score [7]	composite z-score (Lefty1)	composite z-score [8]	z-score [9]
C=CCOC(=O)[C@@H]1[C@H]2C(=O)O[C@H](c3ccccc3)[C@H](c3ccccc3)N2[C@H](c2ccc(OCCOC(=O)[C@@H]3C[C@@H]4C(=O)N[C@@H](Cc5ccccc5)C(=O)N4[C@@H]3c3ccc(O)cc3)cc2)[C@@]12C(=O)Nc1ccc(I)cc12	1.11	0.947	0.375	0.799	1.41	1.61	-1.53	1.41	0.844	0.304 (inactive)
CC(C)(C)OC(=O)CC[C@@]1(C(N)=O)N=C(c2ccc(OCCCO)cc2)O[C@@H]1c1ccccc1	1.27	1.13	0.754	0.971	0.136	-0.343	-0.655	-0.0503	0.178	-0.637 (inactive)
CCCC[C@@H]1C[C@H]1[C@@H](NC(=O)c1ccco1)c1ccc(C(=O)OC)cc1	-0.499	0.149	0.214	0.0507	-0.943	-1.42	-0.814	-0.431	0.586	1.94 (inactive)
CN(C)CCCNC(=O)[C@@]1(C)c2ccccc2C(=O)N(Cc2cc(F)cc(C(F)(F)F)c2)[C@H]1c1ccc(CO)cc1	-0.731	-0.358	0.63	-0.0121	-0.673	-0.67	-0.202	-0.91	0.397	-0.0378 (inactive)
CCOC(=O)[C@H]1CC=C2CC1C(=O)N1CCC[C@@H]1[C@@H]2O[Si](C)(C)C(C)(C)C (stereo not given in full)	-0.0289	-0.708	-0.173	-0.162	-0.878	-0.206	-0.158	0.449	-0.502	0.367 (inactive)
C=CCN(Cc1ccccc1)C(=O)C(c1cccs1)N(CCOCCO)C(=O)/C=C\C(=O)O (stereo not given)	-0.187	-0.92	-0.374	-2.2	-2.64	-2.43	0.316	-2.47	-0.47	-3.93 (inactive)
CCCCN1CC=CC23O[C@@H]4C=CCOC(=O)[C@@H]4[C@H]2C(=O)N(CCCCCO)[C@@H]3C1=O (stereo not given in full)	0.0981	-0.444	-0.204	-0.921	-0.712	-0.342	-0.478	-0.393	-0.651	0.01 (inactive)
CCOC(=O)C[C@H]1[C@H](OC(=O)c2cc3ccccc3oc2=O)[C@@H](NC(=O)C2CCCCC2)c2cc(OCCCO)ccc2N1C(=O)c1ccccc1	0.127	0.942	0.711	0.799	0.786	1.48	-0.353	0.558	0.667	-0.196 (inactive)
CCOC(=O)C1=CCC(c2ccccc2)N(S(=O)(=O)CC[Si](C)(C)C)C1 (stereo not given)	0.149	-0.401	0.384	-0.325	-0.172	-0.617	3.06	-0.503	0.0225	1.2 (inactive)
C=CCOC(=O)[C@@H]1[C@H]2C(=O)O[C@H](c3ccccc3)[C@H](c3ccccc3)N2[C@H](c2ccc(OCCOC(=O)[C@@H]3C[C@@H]4C(=O)N[C@@H](CCCC[N+](C)(C)C)C(=O)N4[C@@H]3c3cccc(OCCO)c3)cc2)[C@@]12C(=O)Nc1ccc(I)cc12	1.13	1.17	1.15	0.531	1.41	1.79	-1.2	1.64	0.347	-1.82 (inactive)
O=C1c2ccccc2[C@](Cc2ccccc2I)(C(=O)NC2CC2)[C@H](c2ccc(CO)cc2)N1Cc1ccccc1	-0.025	0.0081	-0.186	0.471	0.885	1.16	-0.194	-0.502	0.322	0.873 (inactive)
CC(C)(C)OC(=O)CC[C@@]1(C(=O)NCCN2CCOCC2)N=C(c2ccc(OCCCO)cc2)O[C@@H]1c1ccccc1N=[N+]=[N-]	0.22	1.2	1.21	0.554	1.18	-0.156	1.26	-0.0836	0.0832	-9.63 (active)
CC(C)N1C(=O)c2ccccc2[C@](C)(C(=O)NCc2ccccc2)[C@@H]1c1ccc(CO)cc1	3.09	0.29	0.239	-1.77	-0.24	-0.131	-0.39	-0.554	-0.444	-1.06 (inactive)
CCOC(=O)C[C@H]1[C@H](OC(=O)Cc2ccc3c(c2)OCO3)[C@@H](NC(=O)c2ccc(-c3ccccc3)cc2)c2cc(OCCCO)ccc2N1C(=O)Cc1ccc(OC)cc1	0.0923	0.516	0.165	0.872	0.518	0.28	1.24	0.475	0.415	-1.11 (inactive)
CN1C2C=C(CCCO)C(C3C(=O)N(C(N)=O)C(=O)C32)C1c1ccc(CN2CCCC2)cc1 (stereo not given)	0.161	-0.697	-0.311	-0.929	-0.0168	0.0692	-0.637	-0.484	-0.0816	0.73 (inactive)
O=C1OCC=C[C@H]2OC34C=CCN(CCN5CCOCC5)C(=O)[C@H]3N(CCCO)C(=O)[C@@H]4[C@@H]12 (stereo not given in full)	0.314	0.323	0.574	0.38	0.216	-0.344	-0.798	0.606	0.114	-0.206 (inactive)

SMILES	composite z-score [1]	composite z-score [2]	composite z-score [3]	composite z-score [4]	composite z-score [5]	composite z-score [6]	z-score [7]	composite z-score (Lefty1)	composite z-score [8]	z-score [9]
C=CC[C@]12N=C(c3ccc(OCCCO)cc3)O[C@H]1c1ccccc1N(Cc1ccccc1)C2=O	1.74	0.998	0.804	-0.0608	1.29	1.34	-1.21	-0.0331	0.442	-4.07 (inactive)
O=C1OCCC/C=C\[C@H]2OC34C=CCN(c5ccc6ccccc6c5)C(=O)[C@H]3N(CCCCCCO)C(=O)[C@@H]4C12 (stereo not given in full)	1.79	0.124	-0.29	-1.74	-0.179	-0.943	1.74	-0.159	-0.0279	-1.47 (inactive)
CS(=O)(=O)CCOC(=O)C1=CC(CCCO)=CC(c2ccc(CN3CCCC3)cc2)N(Cc2cc3c(cc2Br)OCO3)C=C1C(=O)OCCS(C)(=O)=O (stereo not given)	2.28	0.712	0.0113	0.971	0.694	0.382	3.39	0.666	0.914	-1.78 (inactive)
CC(=O)NCCCC[C@@H]1NC(=O)[C@@H]2C[C@H](C(=O)NCCCCCCNC(=O)CS)[C@H](c3cccc(OCCO)c3)N2C1=O	1.23	1.1	0.314	-0.917	1.24	1.59	0.488	0.574	0.379	-0.242 (inactive)
CCN(CC)c1ccc(N2CC=CC34O[C@@H]5/C=C\CCC(C)OC(=O)C5[C@H]3C(=O)N(C(CO)C(C)C)[C@@H]4C2=O)cc1 (stereo not given in full)	-0.264	-0.651	0.174	-0.4	-0.452	0.0509	0.93	-0.674	-0.558	-1.09 (inactive)
[N-]=[N+]=NCc1ccccc1C[C@]1(C(=O)N2CCOCC2)N=C(c2ccc(OCCCO)cc2)O[C@H]1c1ccccc1N=[N+]=[N-]	0.595	1.23	0.0652	0.987	1.33	0.823	0.274	1.31	1.03	-7.46 (inactive)
COc1ccc([Si](C)(C)[C@@H]2[C@@H](CC(=O)N3Cc4ccccc4C[C@H]3CO)O[C@]3(C(=O)N(C)c4c(Br)cc(C)cc43)[C@H]2C)cc1	0.333	1.13	0.341	0.76	1.35	1.65	0.595	1.56	1.03	-0.178 (inactive)
O=C1C2C=CC(C(O)c3ccc(F)cc3)N(Nc3ccccc3F)C2C(=O)N1c1ccccc1 (stereo not given)	1.55	1.13	0.198	0.958	1	-0.514	-0.227	-0.497	1.17	1.28 (inactive)
CCCN1C(=O)[C@]2(CCS(=O)(=O)c3ccccc3)N=C(c3ccc(OCCCO)cc3)O[C@@H]2c2ccccc21	1.02	1.21	0.554	0.967	0.958	0.408	0.535	0.576	0.737	0.54 (inactive)
CN1C(=O)[C@]2(Cc3ccccc3)N=C(c3ccc(OCCCO)cc3)O[C@@H]2c2ccccc21	0.0581	1.2	1.07	0.775	1.3	1.8	-0.00476	0.201	0.831	-4.06 (inactive)
O=C1O[C@@H](c2ccccc2)[C@@H](c2ccccc2)N2[C@@H](c3ccc(OCCO)cc3)[C@]3(C(=O)Nc4ccccc43)[C@@H](C(=O)NC[C@H](O)c3ccccc3)[C@H]12	0.87	0.894	-0.177	0.371	1.34	0.968	-0.575	0.0849	0.638	-1.46 (inactive)
COCCOC(=O)N1C(=O)[C@@]2(c3cc(C#CC4=CCCCC4)ccc31)[C@H](C(=O)N1CCc3cc(OC)c(OC)cc3C1)[C@H]1C(=O)O[C@H](c3ccccc3)[C@H](c3ccccc3)N1[C@@H]2c1ccc(OCCO)cc1	1.2	1.14	0.756	0.868	1.15	1.16	-1.21	1.1	0.118	-1.09 (inactive)
COc1ccc(CCN2C(=O)[C@@]3(Cc4ccccc42)c2ccccc2C(=O)N(Cc2ccccc2C(F)(F)F)[C@H]3c2ccc(CO)cc2)cc1	0.752	-0.175	-0.324	0.732	1.12	0.83	-0.963	0.541	0.461	0.642 (inactive)
COC(=O)[C@@]1(Cc2ccccc2)[C@H]2c3cc(C(=O)N4CCCC4)n(CC4CC4)c3C[C@H]2CN1C(=O)c1ccccc1	1.13	1.2	0.885	0.643	0.76	-0.031	-0.641	0.206	0.847	1.42 (inactive)
O=C1O[C@H](c2ccccc2)[C@H](c2ccccc2)N2[C@H]1[C@@H](C(=O)O)[C@]1(C(=O)Nc3ccc(C#CC4=CCCCC4)cc31)[C@H]2c1ccccc1OCCO	1.76	1.23	0.827	0.922	1.26	1.08	-2.56	1.63	1.18	-6.51 (inactive)
O=C1[C@H]2C=C(Br)[C@H](C[C@@H]2c2ccccc2)[C@@]12CO2	0.828	0.253	0.004	-0.0786	1.14	0.402	-0.0698	0.785	-0.21	0.266 (inactive)
